Activity calls are given as the source filed them.
assay: PSAC antagonists in infected red cells, primary screen, cell-based, P. falciparum Indochina, OD700, 2 h (AID 1155);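 note: lysis reports solute entry through the parasite surface anion channel PSAC; channel blockers reduce lysis of infected cells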; conditions: P. falciparum Indochina infected erythrocytes, osmotic lysis OD700; higher = more signal, called active from +8 up or from −8 down

Structure (SMILES) | z-score
CCOC(=O)[C@H](Cc1ccccc1)NC(=O)CCC1CC(OC(=O)NCc2cccc3ccccc23)CC2(CCCC(COC(=O)NCc3cccc(C(F)(F)F)c3)O2)O1 (stereo partly drawn) | 2.83 (inactive)
COC(=O)CC=C[C@@H](C)[C@@H](C=NOC(C)CN1CCCc2nc(C)c(C)cc21)OC (stereo partly drawn) | 0.633 (inactive)
COC(=O)[C@@H]1CC[C@H](C)[C@@H](c2ccc(C)cc2)N1C(=O)c1ccc(C=NO[C@H](C)c2cn([C@H](CO)Cc3ccccc3)nn2)cc1 | 2.92 (inactive)
CO[C@@H]1C=CCC(=O)N[C@@H](C)C(=O)OC[C@@H](OC)[C@H](C)CCCC(=O)OC[C@H]1C | -1.22 (inactive)
COc1ccc(O[C@H]2C=C[C@@H](c3ccccc3)O[C@@H]2CON=C(C)C)cc1 | -0.0779 (inactive)
CCOC(=O)[C@H](CC(C)C)NC(=O)CCC1CC(OC(=O)NCc2cccc3ccccc23)CC2(CCCC(COC(=O)NCCOC)O2)O1 (stereo partly drawn) | 0.184 (inactive)
CCCCC#C[C@@H]1C=C[C@H](Oc2ccc(C(=O)OC)cc2)[C@@H](COC(=O)OCC)O1 | 1.38 (inactive)
Cc1ccc(S(=O)(=O)n2c3ccccc3c3nnc(C(=O)c4ccccc4)nc32)cc1 | 0.266 (inactive)
COc1ccc(O[C@H]2C=C[C@@H](c3ccccc3)O[C@@H]2CON=CC[C@@H]2C=C[C@H](OC(C)=O)[C@@H](COC(C)=O)O2)cc1 | 1.95 (inactive)
O=C(NN=C1C[C@@H](O)[C@@H](O)[C@@H]2[C@@H]3C(=O)N(Cc4ccccc4)C(=O)[C@@H]3CC[C@@H]12)OCc1ccccc1 | 0.801 (inactive)
COc1ccc(O[C@H]2C=C[C@@H](c3ccccc3)O[C@@H]2COC(=O)CCC(C)=NO[C@@H]2O[C@H](COC(C)=O)[C@@H](OC(C)=O)[C@H](OC(C)=O)[C@H]2OC(C)=O)cc1 | 0.583 (inactive)
CO[C@H]1COC(=O)CC=C[C@H](C)[C@@H](OC)COC(=O)[C@@H](C)NC(=O)CC=C[C@@H]1C | -0.863 (inactive)
CC(C)[C@@H](OCc1ccccc1)[C@H](C)C=NOC[C@@H](O)COCc1ccco1 | -0.332 (inactive)
CCCCC#C[C@@H]1C=C[C@H](OC(C)=O)[C@@H](COC(C)=O)O1 | 0.364 (inactive)
CO[C@@H]1COC(=O)[C@@H](C)COC(=O)[C@@H](C)NC(=O)CC=C[C@@H]1C | -1.26 (inactive)
C[C@H]1Cc2c(COc3ccccc3)nc3c(c2CO1)CN(CCOc1ccccc1)CC3 | 0.484 (inactive)
CCCNC(=O)OC[C@H]1O[C@H](CCON=C(C)CCC(=O)OC[C@H]2O[C@H](c3ccccc3)C=C[C@@H]2Oc2ccc(OC)cc2)C=C[C@@H]1Oc1ccc(OC)cc1 | 0.767 (inactive)
CCOC(=O)NN=C1C[C@@H](O)[C@@H](O)[C@@H]2[C@@H]3C(=O)N(C(C)(C)C)C(=O)[C@@H]3CC[C@H]12 | 0.16 (inactive)
C[C@@H](ON=C1[C@H]2CCn3c(=O)n(-c4ccccc4)c(=O)n3[C@H]2[C@H](O)[C@@H]2O[C@H]12)c1cn([C@@H]2COC[C@H]2O)nn1 | 0.277 (inactive)
COc1ccc(COC(=O)NN=C2C[C@@H](O)[C@@H](O)[C@@H]3[C@@H]4C(=O)N(C5CCCCC5)C(=O)[C@@H]4CC[C@H]23)cc1 | 1.51 (inactive)
CC(=O)OC[C@H]1O[C@H](C#Cc2ccccc2)C=C[C@@H]1OC(C)=O | -0.08 (inactive)
O=C1CCCC=C1C(CCc1ccccc1)OC(=O)c1ccc(Br)cc1 (stereo not drawn) | 0.748 (inactive)
CCN1C(=O)[C@@H]2[C@H]3C(=CC[C@@H]2C1=O)C1(OCCCO1)[C@H]1O[C@H]1[C@H]3O | 12.1 (active)
O=C1[C@H]2[C@H]3[C@H](O)[C@H](O)CC(=NOCc4ccccc4)[C@@H]3CC[C@H]2C(=O)N1C[C@@H]1CCCO1 | 0.141 (inactive)
COC(=O)[C@H]1O[C@@H](c2c(OC)c(OC)c(C)c(OC)c2OC)[C@H](C)[C@@H](O)[C@H]1C | 0.183 (inactive)
C#CCCCON=C1C[C@@H](O)[C@@H](O)[C@@H]2[C@@H]3C(=O)N(C(C)(C)C)C(=O)[C@@H]3CC[C@H]12 | 0.371 (inactive)
C=CC[C@@H]1C=C[C@H](ON=C(C)CCN2CCc3nc(-c4ccccc4)c(-c4ccccc4)cc3C2)[C@@H](CO)O1 | 0.809 (inactive)
CC(C)=CCCC(C)=CCON=C1C[C@@H](O)[C@@H](O)[C@@H]2[C@@H]3C(=O)N(Cc4ccccc4)C(=O)[C@@H]3CC[C@H]12 | -0.206 (inactive)

Reference: PubChem BioAssay
